High-throughput results: PubChem BioAssay, The Scripps Research Institute Molecular Screening Center
NOTCH ag = agonists of NOTCH signaling; NOTCH signaling luciferase reporter cells, luminescence; activation, % at 2.5 µM; 15,000 tested, 0.4% active; in the data active means activation above about 2.2%
S1P1 ag = activates the human S1P1 receptor; S1P1 agonist cell-based reporter assay; 16,000 tested, 1.5% active; activation, % at 4.5 µM; Sphingosine 1-phosphate receptor 1 (Homo sapiens), P21453; in the data active means activation above about 80%
TLR4-MyD88 inh = inhibitors of human TLR4-MyD88 binding; Toll-like receptor 4 (Homo sapiens), O00206; Cell-based TLR4-MyD88 binding inhibition assay; inhibition, % at 10 µM; 16,000 tested, 0.06% active; AID 811, 2007; in the data active means inhibition above about 45%
Nox1 inhibitor = inhibitors of human NADPH oxidase 1 (Nox1). Q9Y5S8. HT29 cells, luminol chemiluminescence ROS. inhibition, % at 6.7 µM. 16,000 tested, 0.81% active
KOR antag MB = antagonists of human kappa opioid receptor OPRK1, Maybridge library. OPRK1 cells, antagonist mode, fluorescence readout. 16,000 tested, 0.4% active. inhibition, % at 9 µM; in the data active means inhibition above about 50%
Luminol counter = counter-screen for Nox1 inhibitors: inhibitors of luminol chemiluminescence; HRP/luminol/H2O2 chemiluminescence counterscreen; inhibition, % at 6.7 µM; 16,000 tested, 0.4% active; AID 1823, 2009; further: reference of the scale not given here
An asterisk follows results filed as active; / = no result shown. Hits are enriched below; roughly 3.7% of the tested compounds scored in any of these assays. Unless noted, no stated cut-off is given here; in the data, active means inhibition above about 75%; inactive means the rest.

SMILES | NOTCH ag | S1P1 ag | TLR4-MyD88 inh | Nox1 inhibitor | KOR antag MB | Luminol counter
O=C1CS/C(=C\C(=O)N2CCOCC2)N1 | / | -9 | 0 | -6 | -4 | 78*
CCn1c(=S)[nH]c2sc(C)c(C)c2c1=O | 0 | 16 | 6 | -14 | -39 | 90*
CCOC(=O)Cc1c(C(=O)OCC)[nH]c(C)c1C(=O)OCc1ccccc1 | 5.8* | -10 | 1 | -74 | 15 | -1
COc1ccc(NS(=O)(=O)c2cn(C)cn2)cc1 | 0 | -4 | 5 | -26 | 24 | -2
O=C(O)CC1SC(c2cccc(-n3cccc3)c2)=NC1=O (stereo unspecified) | 1 | -2 | -7 | 13 | -33 | -5
COc1ccc(NC(=S)NC(=O)c2ccccc2)c([N+](=O)[O-])c1 | 0 | 2 | -4 | 16 | 0 | 5
Cc1ccc(N(C)NC=C(C#N)C#N)nn1 | 0 | 13 | 4 | -21 | 0 | 6
NC(=NC(=O)c1cccc(C(F)(F)F)c1)c1ccc(C(F)(F)F)cn1 | 0 | -11 | -1 | 41 | 58* | -1
Cc1cccc(C)c1NC(=O)CSc1ccc(C(F)(F)F)cc1[N+](=O)[O-] | 0 | 4 | 0 | -23 | -20 | 0
Cc1cc(Sc2nnc(C(F)(F)F)n2C)c([N+](=O)[O-])cc1[N+](=O)[O-] | 0 | -10 | -32 | 19 | -4 | -3
CC(C)(CC(=O)O)CC(=O)N1CCN(c2ncccc2C#N)CC1 | / | -17 | -9 | -1 | -1 | 2
Cc1nn(Cc2nc(-c3cccc([N+](=O)[O-])c3)cs2)c(C)c1Br | 0 | 18 | -5 | -5 | 1 | 3
CNC(=S)NNC(=O)c1ccccn1 | / | -2 | 5 | 87* | -3 | 53
O=C(NCc1ccccn1)c1cccnc1SCCS(=O)(=O)c1cccc(C(F)(F)F)c1 | -1 | 117* | 11 | -45 | 21 | 3
